# Assay results reported in the supplement of paper PMC4466140.
# B1: unnamed (peptide)
# chain: NMLKKKPLKKPLKRF
# B2: unnamed (peptide)
# chain: GSKSGPPPRPKKPST
# Molecular target: AgAbp1
# Experiment: SPOT peptide array binding signal intensity (averaged, normalized) (arbitrary units (background-subtracted, floor 0; scale differs between SH3 domains)); higher = stronger binding of the SH3 domain to the peptide
# Procedure, shortened: (§1)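 Peptides were synthetic 15-mers on cellulose membranes, with every cysteine replaced by serine. They were incubated overnight at 4°C with GST-SH3 domains from four yeast species at 10 μg/ml in TBS-based blocking buffer. Binding signal, the replicate-averaged normalized and background-subtracted spot intensity, is in arbitrary units that differ between domains.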
row,Binder,SPOT peptide array binding signal intensity
1,B1,2990
2,B2,94

# Molecular target: AgBbc1
# Experiment: as above
# Procedure, shortened: as §1
row,Binder,SPOT peptide array binding signal intensity
1,B1,12.5
2,B2,780

# Molecular target: AgBem1-D1
# Experiment: as above
# Procedure, shortened: as §1
row,Binder,SPOT peptide array binding signal intensity
1,B1,382
2,B2,66.5

# Molecular target: AgBzz1-D1
# Experiment: as above
# Procedure, shortened: as §1
row,Binder,SPOT peptide array binding signal intensity
1,B1,48
2,B2,524

# Molecular target: AgBzz1-D2
# Experiment: as above
# Procedure, shortened: as §1
row,Binder,SPOT peptide array binding signal intensity
1,B1,48
2,B2,102

# Molecular target: AgCyk3
# Experiment: as above
# Procedure, shortened: as §1
row,Binder,SPOT peptide array binding signal intensity
1,B1,1
2,B2,≤ 0

# Molecular target: AgFus1
# Experiment: as above
# Procedure, shortened: as §1
row,Binder,SPOT peptide array binding signal intensity
1,B1,450
2,B2,23

# Molecular target: AgHof1
# Experiment: as above
# Procedure, shortened: as §1
row,Binder,SPOT peptide array binding signal intensity
1,B1,75
2,B2,39.2

# Molecular target: AgHse1
# Experiment: as above
# Procedure, shortened: as §1
row,Binder,SPOT peptide array binding signal intensity
1,B1,924
2,B2,≤ 0

# Molecular target: AgLsb1
# Experiment: as above
# Procedure, shortened: as §1
row,Binder,SPOT peptide array binding signal intensity
1,B1,1
2,B2,≤ 0

# Molecular target: AgLsb4
# Experiment: as above
# Procedure, shortened: as §1
row,Binder,SPOT peptide array binding signal intensity
1,B1,84
2,B2,≤ 0

# Molecular target: AgMyo5
# Experiment: as above
# Procedure, shortened: as §1
row,Binder,SPOT peptide array binding signal intensity
1,B1,≤ 0
2,B2,0.25

# Molecular target: AgNbp2
# Experiment: as above
# Procedure, shortened: as §1
row,Binder,SPOT peptide array binding signal intensity
1,B1,275
2,B2,37

# Molecular target: AgRvs167
# Experiment: as above
# Procedure, shortened: as §1
row,Binder,SPOT peptide array binding signal intensity
1,B1,6.17
2,B2,≤ 0

# Molecular target: AgSho1
# Experiment: as above
# Procedure, shortened: as §1
row,Binder,SPOT peptide array binding signal intensity
1,B1,363
2,B2,20

# Molecular target: AgSla1-D1-D2
# Experiment: as above
# Procedure, shortened: as §1
row,Binder,SPOT peptide array binding signal intensity
1,B1,415
2,B2,9

# Molecular target: AgSla1-D3
# Experiment: as above
# Procedure, shortened: as §1
row,Binder,SPOT peptide array binding signal intensity
1,B1,10
2,B2,7.5

# Molecular target: CaAbp1-D1
# Experiment: as above
# Procedure, shortened: as §1
row,Binder,SPOT peptide array binding signal intensity
1,B1,2870
2,B2,328

# Molecular target: CaAbp1-D2
# Experiment: as above
# Procedure, shortened: as §1
row,Binder,SPOT peptide array binding signal intensity
1,B1,4760
2,B2,189

# Molecular target: CaBbc1
# Experiment: as above
# Procedure, shortened: as §1
row,Binder,SPOT peptide array binding signal intensity
1,B1,98.5
2,B2,825

# Molecular target: CaBem1-D1
# Experiment: as above
# Procedure, shortened: as §1
row,Binder,SPOT peptide array binding signal intensity
1,B1,268
2,B2,13

# Molecular target: CaBzz1-D1
# Experiment: as above
# Procedure, shortened: as §1
row,Binder,SPOT peptide array binding signal intensity
1,B1,208
2,B2,1530

# Molecular target: CaBzz1-D2
# Experiment: as above
# Procedure, shortened: as §1
row,Binder,SPOT peptide array binding signal intensity
1,B1,225
2,B2,388

# Molecular target: CaCyk3
# Experiment: as above
# Procedure, shortened: as §1
row,Binder,SPOT peptide array binding signal intensity
1,B1,18
2,B2,36.5

# Molecular target: CaFus1
# Experiment: as above
# Procedure, shortened: as §1
row,Binder,SPOT peptide array binding signal intensity
1,B1,2320
2,B2,42

# Molecular target: CaHof1
# Experiment: as above
# Procedure, shortened: as §1
row,Binder,SPOT peptide array binding signal intensity
1,B1,≤ 0
2,B2,1.5

# Molecular target: CaHse1
# Experiment: as above
# Procedure, shortened: as §1
row,Binder,SPOT peptide array binding signal intensity
1,B1,226
2,B2,0.5

# Molecular target: CaLsb1
# Experiment: as above
# Procedure, shortened: as §1
row,Binder,SPOT peptide array binding signal intensity
1,B1,4.5
2,B2,0.5

# Molecular target: CaLsb4
# Experiment: as above
# Procedure, shortened: as §1
row,Binder,SPOT peptide array binding signal intensity
1,B1,506
2,B2,≤ 0

# Molecular target: CaMyo5
# Experiment: as above
# Procedure, shortened: as §1
row,Binder,SPOT peptide array binding signal intensity
1,B1,27.5
2,B2,0.5

# Molecular target: CaNbp2
# Experiment: as above
# Procedure, shortened: as §1
row,Binder,SPOT peptide array binding signal intensity
1,B1,438
2,B2,27

# Molecular target: CaRvs167
# Experiment: as above
# Procedure, shortened: as §1
row,Binder,SPOT peptide array binding signal intensity
1,B1,47.7
2,B2,≤ 0

# Molecular target: CaRvs167-3
# Experiment: as above
# Procedure, shortened: as §1
row,Binder,SPOT peptide array binding signal intensity
1,B1,44
2,B2,3.5

# Molecular target: CaSho1
# Experiment: as above
# Procedure, shortened: as §1
row,Binder,SPOT peptide array binding signal intensity
1,B1,612
2,B2,29.5

# Molecular target: CaSla1-D1-D2
# Experiment: as above
# Procedure, shortened: as §1
row,Binder,SPOT peptide array binding signal intensity
1,B1,586
2,B2,130

# Molecular target: CaSla1-D3
# Experiment: as above
# Procedure, shortened: as §1
row,Binder,SPOT peptide array binding signal intensity
1,B1,370
2,B2,230

# Molecular target: ScAbp1
# Experiment: as above
# Procedure, shortened: as §1
row,Binder,SPOT peptide array binding signal intensity
1,B1,1040
2,B2,234

# Molecular target: ScBbc1
# Experiment: as above
# Procedure, shortened: as §1
row,Binder,SPOT peptide array binding signal intensity
1,B1,1.5
2,B2,97.8

# Molecular target: ScBem1-D1
# Experiment: as above
# Procedure, shortened: as §1
row,Binder,SPOT peptide array binding signal intensity
1,B1,31
2,B2,15

# Molecular target: ScBzz1-D1
# Experiment: as above
# Procedure, shortened: as §1
row,Binder,SPOT peptide array binding signal intensity
1,B1,10
2,B2,48.5

# Molecular target: ScBzz1-D2
# Experiment: as above
# Procedure, shortened: as §1
row,Binder,SPOT peptide array binding signal intensity
1,B1,22
2,B2,72

# Molecular target: ScCyk3
# Experiment: as above
# Procedure, shortened: as §1
row,Binder,SPOT peptide array binding signal intensity
1,B1,28
2,B2,1

# Molecular target: ScFus1
# Experiment: as above
# Procedure, shortened: as §1
row,Binder,SPOT peptide array binding signal intensity
1,B1,648
2,B2,6.5

# Molecular target: ScHof1
# Experiment: as above
# Procedure, shortened: as §1
row,Binder,SPOT peptide array binding signal intensity
1,B1,0.25
2,B2,1.75

# Molecular target: ScHse1
# Experiment: as above
# Procedure, shortened: as §1
row,Binder,SPOT peptide array binding signal intensity
1,B1,1740
2,B2,13

# Molecular target: ScLsb1
# Experiment: as above
# Procedure, shortened: as §1
row,Binder,SPOT peptide array binding signal intensity
1,B1,1
2,B2,2.5

# Molecular target: ScLsb2
# Experiment: as above
# Procedure, shortened: as §1
row,Binder,SPOT peptide array binding signal intensity
1,B1,1
2,B2,0.5

# Molecular target: ScLsb3
# Experiment: as above
# Procedure, shortened: as §1
row,Binder,SPOT peptide array binding signal intensity
1,B1,340
2,B2,1400

# Molecular target: ScLsb4
# Experiment: as above
# Procedure, shortened: as §1
row,Binder,SPOT peptide array binding signal intensity
1,B1,94
2,B2,5

# Molecular target: ScMyo3
# Experiment: as above
# Procedure, shortened: as §1
row,Binder,SPOT peptide array binding signal intensity
1,B1,2
2,B2,5.25

# Molecular target: ScMyo5
# Experiment: as above
# Procedure, shortened: as §1
row,Binder,SPOT peptide array binding signal intensity
1,B1,≤ 0
2,B2,≤ 0

# Molecular target: ScNbp2
# Experiment: as above
# Procedure, shortened: as §1
row,Binder,SPOT peptide array binding signal intensity
1,B1,552
2,B2,51

# Molecular target: ScPex13
# Experiment: as above
# Procedure, shortened: as §1
row,Binder,SPOT peptide array binding signal intensity
1,B1,194
2,B2,133

# Molecular target: ScRvs167
# Experiment: as above
# Procedure, shortened: as §1
row,Binder,SPOT peptide array binding signal intensity
1,B1,7
2,B2,3.33

# Molecular target: ScSho1
# Experiment: as above
# Procedure, shortened: as §1
row,Binder,SPOT peptide array binding signal intensity
1,B1,1720
2,B2,41

# Molecular target: ScSla1-D1-D2
# Experiment: as above
# Procedure, shortened: as §1
row,Binder,SPOT peptide array binding signal intensity
1,B1,616
2,B2,57.5

# Molecular target: ScSla1-D3
# Experiment: as above
# Procedure, shortened: as §1
row,Binder,SPOT peptide array binding signal intensity
1,B1,261
2,B2,28

# Molecular target: SpAbp1-D1
# Experiment: as above
# Procedure, shortened: as §1
row,Binder,SPOT peptide array binding signal intensity
1,B1,1740
2,B2,85

# Molecular target: SpBbc1
# Experiment: as above
# Procedure, shortened: as §1
row,Binder,SPOT peptide array binding signal intensity
1,B1,4.25
2,B2,5.5

# Molecular target: SpBzz1-D1
# Experiment: as above
# Procedure, shortened: as §1
row,Binder,SPOT peptide array binding signal intensity
1,B1,279
2,B2,320

# Molecular target: SpBzz1-D2
# Experiment: as above
# Procedure, shortened: as §1
row,Binder,SPOT peptide array binding signal intensity
1,B2,2

# Molecular target: SpCyk3
# Experiment: as above
# Procedure, shortened: as §1
row,Binder,SPOT peptide array binding signal intensity
1,B2,≤ 0

# Molecular target: SpHof1
# Experiment: as above
# Procedure, shortened: as §1
row,Binder,SPOT peptide array binding signal intensity
1,B2,1.5

# Molecular target: SpHof1-2
# Experiment: as above
# Procedure, shortened: as §1
row,Binder,SPOT peptide array binding signal intensity
1,B2,10.5

# Molecular target: SpHof1-3
# Experiment: as above
# Procedure, shortened: as §1
row,Binder,SPOT peptide array binding signal intensity
1,B2,25

# Molecular target: SpHse1
# Experiment: as above
# Procedure, shortened: as §1
row,Binder,SPOT peptide array binding signal intensity
1,B2,16.2

# Molecular target: SpLsb1
# Experiment: as above
# Procedure, shortened: as §1
row,Binder,SPOT peptide array binding signal intensity
1,B2,12.5

# Molecular target: SpLsb4
# Experiment: as above
# Procedure, shortened: as §1
row,Binder,SPOT peptide array binding signal intensity
1,B2,332

# Molecular target: SpMyo1
# Experiment: as above
# Procedure, shortened: as §1
row,Binder,SPOT peptide array binding signal intensity
1,B2,8

# Molecular target: SpNbp2
# Experiment: as above
# Procedure, shortened: as §1
row,Binder,SPOT peptide array binding signal intensity
1,B2,5

# Molecular target: SpPex13
# Experiment: as above
# Procedure, shortened: as §1
row,Binder,SPOT peptide array binding signal intensity
1,B2,7

# Molecular target: SpRvs167
# Experiment: as above
# Procedure, shortened: as §1
row,Binder,SPOT peptide array binding signal intensity
1,B2,≤ 0

# Molecular target: SpSla1-D1-D2
# Experiment: as above
# Procedure, shortened: as §1
row,Binder,SPOT peptide array binding signal intensity
1,B2,5

# Molecular target: SpSla1-D3
# Experiment: as above
# Procedure, shortened: as §1
row,Binder,SPOT peptide array binding signal intensity
1,B2,1
